According to PubChem BioAssay:
Calls of active or inactive are those of the source.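 The calls were made as follows: active = normalized viability below 100% at a tested concentration; inactive = the rest.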

assay: drug combination growth inhibition, ovarian cancer – cell-based, oncology-focused library, rucaparib conditional, profiling panel (AID 1508598); settings: patient-derived ovarian cancer cells, CellTiter-Glo viability, 144 h; at 5 µM; OCI-C5x cells; without rucaparib; stronger effect = lower value

Structure (SMILES)	viability
N#CCNC(=O)c1ccc(-c2ccnc(Nc3ccc(N4CCOCC4)cc3)n2)cc1	109% (inactive)
Nc1nc(Nc2ccc(S(N)(=O)=O)cc2)nn1C(=O)c1c(F)cccc1F	11.5% (active)
O=C(Nc1ccccc1-c1cn2c(CN3CCNCC3)csc2n1)c1cnc2ccccc2n1	1.45% (active)
COc1ccc(-c2ccc3c(N4CCOCC4)nc(N4C[C@@H](C)O[C@@H](C)C4)nc3n2)cc1CO	106% (inactive)
CC1(C)CNc2cc(NC(=O)c3cccnc3NCc3ccncc3)ccc21	148% (inactive)
COc1cc2nccc(Oc3ccc(NC(=O)Nc4cc(C)on4)c(Cl)c3)c2cc1OC	104% (inactive)
N#Cc1c(NC(=O)c2cccc3ccccc23)sc2c1CCCC2	64.5% (active)
COc1ccc(-c2ccc3c(N4CCOC[C@@H]4C)nc(N4CCOC[C@@H]4C)nc3n2)cc1CO	47.3% (active)
Cc1cnc(NC(=O)Nc2cc(Br)c(C)cc2OC[C@@H]2CNCCO2)cn1	46.4% (active)
COC(=O)c1ccc2c(C(=Nc3ccc(N(C)C(=O)CN4CCN(C)CC4)cc3)c3ccccc3)c(O)[nH]c2c1	118% (inactive)
Cc1ccc(F)c(NC(=O)Nc2ccc(-c3cccc4[nH]nc(N)c34)cc2)c1	145% (inactive)

same assay, conditions: patient-derived ovarian cancer cells, CellTiter-Glo viability, 144 h; at 5 µM; OCI-P5x cells; with rucaparib 20 µM; stronger effect = lower value; 100% = cells with rucaparib alone

Structure (SMILES)	viability
N#CCNC(=O)c1ccc(-c2ccnc(Nc3ccc(N4CCOCC4)cc3)n2)cc1	46.8% (active)
Nc1nc(Nc2ccc(S(N)(=O)=O)cc2)nn1C(=O)c1c(F)cccc1F	19.1% (active)
O=C(Nc1ccccc1-c1cn2c(CN3CCNCC3)csc2n1)c1cnc2ccccc2n1	0.727% (active)
COc1ccc(-c2ccc3c(N4CCOCC4)nc(N4C[C@@H](C)O[C@@H](C)C4)nc3n2)cc1CO	48% (active)
CC1(C)CNc2cc(NC(=O)c3cccnc3NCc3ccncc3)ccc21	131% (inactive)
COc1cc2nccc(Oc3ccc(NC(=O)Nc4cc(C)on4)c(Cl)c3)c2cc1OC	70.8% (active)
N#Cc1c(NC(=O)c2cccc3ccccc23)sc2c1CCCC2	58.3% (active)
COc1ccc(-c2ccc3c(N4CCOC[C@@H]4C)nc(N4CCOC[C@@H]4C)nc3n2)cc1CO	26.9% (active)
Cc1cnc(NC(=O)Nc2cc(Br)c(C)cc2OC[C@@H]2CNCCO2)cn1	0.466% (active)
COC(=O)c1ccc2c(C(=Nc3ccc(N(C)C(=O)CN4CCN(C)CC4)cc3)c3ccccc3)c(O)[nH]c2c1	51.6% (active)
Cc1ccc(F)c(NC(=O)Nc2ccc(-c3cccc4[nH]nc(N)c34)cc2)c1	14.3% (active)
